This is an account of results in PubChem BioAssay (NCI).

About 83,000 compounds went through this panel and 20% of them were active in at least one assay; those are over-represented in the sample as a whole.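 For each line, cells grew in 96-well plates with the test compound present at a single concentration for 48 hours.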 Activity calls are given as the source filed them. The calls were made as follows: active = growth percent below 10; inactive = the rest.

The test system of the assay is MDA-MB-468 breast. As to the kind of experiment: NCI-60 one-dose screen, 48 h (100 = growth as untreated, 0 = no growth, -100 = all killed). Particulars: 10 µM unless noted.
Take `CN(C)CCCNCc1ccc(-c2ccc(F)c(Cl)c2)o1`: the growth was -66.3% (active).

Turning to `COc1ccc(C(=O)/C=C/c2c(Cl)c3c(c(OC)c2Cl)OCC(=O)N3)cc1`, the growth is 12.4% (inactive).

Regarding `C=CCC(OC(C)=O)c1ccc(C(C)C)cc1` (centres undefined), the growth was 105% (inactive).

In the case of `Cc1ccc(NC2=C(Cl)C(=O)c3nc(C)ccc3C2=O)cc1`, the growth is -81.9% (active).

As to `CCOC(=O)Nc1ccc2c(c1)C(=O)N(CC)c1ccccc1O2`, the growth was -3.61% (active).

Turning to `COc1ccc(-c2nnc(COc3ccc(NC(=O)Nc4cccc(C(F)(F)F)c4)cc3F)o2)cc1`, the growth is 46.1% (inactive).

For `C[n+]1c2ccccc2c(Nc2ccc(N3CCCCC3)cc2)c2[nH]c3ccccc3c21`, the growth was -73.8% (active).

On to `CC(=O)c1c(Nc2ccc(F)c(F)c2F)[nH]c2c(F)cc(F)cc2c1=O`, for which the growth was -21.9% (active).

As for `Cc1ccc(Cn2c(O)c(N=NC(=O)c3ccc(S(N)(=O)=O)cc3)c3ccccc32)cc1`, the growth was 100% (inactive).

On to `CC1(O)COCCCCOc2c(CN)cccc2NC(=O)c2nc(cnc2N)-c2ccc(cc2)S(=O)(=O)C(C)(C)C1` (centres undefined), for which the growth was -35.1% (active).

In the case of `COc1ccccc1N=Nc1c(O)ccc2cc(S(=O)(=O)O)ccc12`, the growth is 111% (inactive).

For `COc1ccc(C2C3=C(COC3=O)N(CCO)c3cc4c(cc32)OCCO4)cc1OC` (centres undefined), the growth is -32.1% (active).

For the molecule `COc1cc(/C=C/C(=O)c2ccc(C(F)(F)F)cc2)ccc1Oc1nc(NCCO)nc(N2CCOCC2)n1`, the growth is 85.6% (inactive).

With `O=C(CCN1CCCC1)Nc1ccc2c(NCCCc3ccccc3)c3ccccc3nc2c1`, the growth was -38.5% (active).
